Only some compounds are listed: those with a hit (about 5.4% of all), similar ones and a draw of the others.
Mdm2 MdmX PPI: inhibitors of human Mdm2/MdmX interaction | SaOS-2 split-luciferase Mdm2/MdmX complementation, luminescence | inhibition, % at 8 µM | 330,000 compounds, 3% hits;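 active = inhibition of at least 50% at 8 µM in the primary screen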
Target sequence (O15151 whole entry, looked up): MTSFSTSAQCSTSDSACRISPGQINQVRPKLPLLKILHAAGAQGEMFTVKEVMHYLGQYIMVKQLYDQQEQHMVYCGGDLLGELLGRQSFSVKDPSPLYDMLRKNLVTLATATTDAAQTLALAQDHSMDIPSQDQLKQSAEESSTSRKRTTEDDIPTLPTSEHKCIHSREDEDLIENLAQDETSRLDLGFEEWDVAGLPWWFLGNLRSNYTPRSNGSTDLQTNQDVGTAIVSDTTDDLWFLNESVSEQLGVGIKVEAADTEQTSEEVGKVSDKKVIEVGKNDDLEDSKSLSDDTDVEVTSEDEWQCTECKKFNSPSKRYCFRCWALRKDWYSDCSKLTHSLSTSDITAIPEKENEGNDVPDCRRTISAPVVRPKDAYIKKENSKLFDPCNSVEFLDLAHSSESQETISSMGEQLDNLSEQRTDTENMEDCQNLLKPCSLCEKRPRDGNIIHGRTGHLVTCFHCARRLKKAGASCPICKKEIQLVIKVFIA
Target sequence (Q00987 whole entry, looked up): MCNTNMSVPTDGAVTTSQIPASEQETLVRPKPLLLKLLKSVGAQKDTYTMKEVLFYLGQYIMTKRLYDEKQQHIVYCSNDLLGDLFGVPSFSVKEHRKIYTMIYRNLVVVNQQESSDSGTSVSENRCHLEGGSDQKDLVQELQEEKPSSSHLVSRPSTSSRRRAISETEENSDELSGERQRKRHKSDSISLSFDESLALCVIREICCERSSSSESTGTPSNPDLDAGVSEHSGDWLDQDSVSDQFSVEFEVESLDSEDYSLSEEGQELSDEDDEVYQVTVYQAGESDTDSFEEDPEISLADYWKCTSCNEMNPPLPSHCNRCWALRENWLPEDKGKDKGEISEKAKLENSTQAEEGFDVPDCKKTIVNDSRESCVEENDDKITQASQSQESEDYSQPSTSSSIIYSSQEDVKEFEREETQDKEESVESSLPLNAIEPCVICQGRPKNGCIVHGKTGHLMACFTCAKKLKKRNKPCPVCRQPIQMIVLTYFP
Beta cell apopt: beta cell apoptosis inhibition; INS-1E cytokine-induced death, ATP luminescence, 48 h; percent of positive-control rescue, neutral wells zero; protection from apoptosis, % (test concentration not listed); 300,000 compounds, 0.8% hits; AID 435005;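 active = Every replicate reaches about 75%, or at least half do and their mean reaches it too, limit read from the data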;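 note: 0% = cytokine-treated negative control wells and 100% = positive control rescue; higher means more ATP so stronger rescue from cytokine killing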
SKKanGAS inh: blocks kanamycin growth of S. pyogenes SKKanGAS strain | AID 1662 | 300,000 compounds, 1.3% hits | BacTiter-Glo, 6 h | inhibition, % at 7.5 µM;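 active = mean replicate score, as percent of positive control median, at least 50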;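 note: strain carries kanamycin resistance gene driven by streptokinase promoter and grows in 40 µg/ml kanamycin; loss of luminescence reflects streptokinase promoter inhibition or plain growth inhibition; 0% = median of DMSO wells and 100% = positive control at its reference dose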
CSC inhib: cancer stem cell inhibition; AID 2717; inhibition, % at 7.5 µM; 300,000 compounds, 1.1% hits; cancer stem cell-like cells viability, luminescence; in the data active = inhibition above about 75%; tested in HMLE shEcad cells
Calb FLC: affects C. albicans growth with fluconazole. 300,000 compounds, 0.57% hits. C. albicans CaCi-2 (fluconazole-resistant clinical isolate) + fluconazole, Alamar Blue growth, 48 h. AID 1979. growth inhibition, % (test concentration not listed);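 active = growth inhibition above about 58% in most replicates, limit read from the data, passing the limit was not always enough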;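 note: all wells also contain fluconazole at 8 µg/ml as a sub-toxic cotreatment; 0% = median of DMSO wells and 100% = median of geldanamycin control wells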
MPTP block: permeability transition pore inhibition; isolated mouse mitochondria, Ca2+ swelling absorbance, 30 min; inhibition, % at 10 µM; 360,000 compounds, 1.4% hits; AID 602449;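 active = inhibition of 50% or more, scaled per plate between neutral and stimulator controls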;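 note: 0% = DMSO wells given calcium and 100% = 1 mM EGTA wells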
Mdm2-MdmX conf: confirmation of human Mdm2/MdmX interaction inhibitors; shares compounds with Mdm2 MdmX PPI; 10,000 compounds, 55% hits; AID 489028; inhibition, % at 8 µM; Mdm2-MdmX binding, luminescent assay; in the data active = inhibition above about 40%
Full FLuc ctr: counter-screen for Mdm2/MdmX inhibitors: full-length luciferase | 6,200 compounds, 77% hits | shares compounds with Mdm2 MdmX PPI | SaOS-2 full-length luciferase counterscreen, luminescence | inhibition, % at 8 µM;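 active = mean inhibition at 8 µM reaching about 37%, which flags the compound as non-specific, limit read from the data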;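 note: p53-null SaOS-2 cells with luciferase driven by a doxycycline-inducible promoter; compound on cells about two nights before reading with doxycycline added after day one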
Numbers without * were called inactive; ? = inconclusive; / = no result given.

SMILES	Mdm2 MdmX PPI	Beta cell apopt	SKKanGAS inh	CSC inhib	Calb FLC	MPTP block	Mdm2-MdmX conf	Full FLuc ctr
COc1ccc(-c2nn(-c3ccccc3)cc2/C=C/C(=O)N2CCN(c3ccccn3)CC2)cc1	58.6*	0.8	60.1*	-5.6	20.3	-2.1	18.4	/
COc1ccc(S(=O)(=O)Nc2cc3c(cc2C(C)=O)OCO3)cc1	63.1*	2.7	18.1	62.1	?	0.1	50.9*	63.3*
CC(C)NC(=O)CCCn1cc([N+](=O)[O-])cn1	1.6	-4.4	-1.0	-2.6	-9.8	-1.9	/	/
CCOc1ccc(S(=O)(=O)NCc2ccccn2)cc1NC(=O)c1ccccc1	57.7*	/	-10.8	51.2	3.6	-0.3	74.7*	56.7*
COc1ccc(-c2nn(-c3ccccc3)cc2/C=C/C(=O)OCC(=O)Nc2ccccc2C#N)cc1	88.5*	30.9	-4.4	9.7	18.7	1.6	9.2	/
CCC(=O)Nc1ccc(NC(=S)NC(=O)c2oc3ccccc3c2C)cc1	72.0*	-5.9	-2.5	-7.9	-17.5	3.5	-17.1	/
CC1(C)C2CCC1(CS(=O)(=O)NCc1ccc(C(F)(F)F)cc1)C(=O)C2 (stereo unspecified)	7.4	/	0.5	/	7.2	1.0	/	/
CN(C(=O)CSc1nc2ccccc2c(=O)n1-c1ccccc1F)C1CCS(=O)(=O)C1 (stereo unspecified)	9.5	-1.8	/	-10.5	/	-0.4	/	/
Cc1nnn(-c2nonc2N)c1C(=O)N/N=C/c1cccc2ccccc12	19.0	3.4	-5.1	-7.6	-8.6	1.9	/	/
O=C(O)c1ccc2oc(=O)c(S(=O)(=O)c3ccc(F)cc3)cc2c1	-15.2	1.0	0.7	-17.5	-5.3	0.0	/	/
Cc1cc(C)cc(N(C(=O)c2csnn2)C(C(=O)NC(C)(C)C)c2cccnc2)c1 (stereo unspecified)	-12.0	-1.0	3.8	-11.6	4.0	-2.4	/	/
O=C(c1ccc(Cl)cc1)C(CN1CCCC1)c1ccccc1 (stereo unspecified)	71.3*	61.2	-8.0	34.8	2.2	1.1	33.5	/
Cn1c(SCC(=O)Nc2ccc(N3CCOCC3)cc2)nnc1-c1ccco1	-7.7	9.1	1.1	/	4.7	2.0	/	/
Cc1noc(/C=C/N(C)C)c1S(=O)(=O)N1CCN(c2ccccc2)CC1	2.7	-2.8	2.0	/	-3.9	0.8	/	/
O=C(NCCCN1CCCC1=O)c1ccc2c(c1)NC(=O)c1ccccc1S2	-21.0	0.1	0.0	3.5	-1.7	-0.8	/	/
Cc1ccc(N(Cc2ccco2)C(=O)c2ccc(N3CCCCC3)c([N+](=O)[O-])c2)cc1	53.9*	28.8	0.7	64.4	0.6	4.1	29.4	/
CC(C)CCNC(=O)CCCOc1cc(=O)n(C)c2ccccc12	40.1	-16.7	7.5	8.1	?	-1.0	/	/
Cc1ccc(/C=N/NC(=O)c2c(C)nc3ccc(Br)cn23)cc1	50.4*	-6.3	2.1	-11.9	-0.9	-1.2	54.6*	53.4*
Nc1nonc1-n1nnc(C(=O)N/N=C/c2cccc(O)c2)c1CN1CCCC1	16.8	-0.9	/	-1.3	4.6	1.5	/	/
COc1cccc(-c2ccc(C#N)c(SCC(=O)NCCc3cccc(Cl)c3)n2)c1	55.3*	-0.8	-13.4	-12.6	2.2	4.1	12.1	/
O=[N+]([O-])c1cc2c(cc1/C=N/Nc1nc(Nc3ccccc3)nc(N3CCCCC3)n1)OCO2	63.6*	10.0	19.8	4.0	-2.8	0.7	42.5*	37.3*
CC(C)(C)NC(=O)c1c(F)c(F)c(F)c(F)c1F	-14.0	/	1.2	-6.5	-7.1	-1.8	/	/
COc1ccc(C(=O)Nc2nc(-c3ccccc3)c(C(C)=O)s2)c(OC)c1	57.9*	-9.8	-27.5	47.2	?	0.8	20.9	113.0*
CCOC(=O)C1=C(C)NC(C)=C(C(=O)OCC)C1c1ccccc1/C=C/C(=O)OC(C)(C)C	71.6*	39.0	38.0	98.6*	/	/	30.9	/
COc1cc(/C=C/C(=O)c2ccc3c(c2)OCO3)cc(OC)c1OC	91.2*	-53.2	/	/	/	-0.2	59.6*	38.2*
SMILES	Mdm2 MdmX PPI	Beta cell apopt	SKKanGAS inh	CSC inhib	Calb FLC	MPTP block	Mdm2-MdmX conf	Full FLuc ctr
COc1ccc([N+](=O)[O-])cc1Nc1c2ccccc2nc2ccccc12	64.4*	66.3	2.3	130.7*	-1.6	1.9	63.4*	62.6*
NC1=NC2(CCCC2)N=C(Nc2ccccc2)N1	-6.5	-2.8	-19.2	-18.1	10.1	1.0	/	/
O=C(Nc1ccccc1)N1CCN(c2ccccc2)CC1	/	/	/	/	/	-0.1	/	/
Cc1ccc(C(=S)NCS(=O)(=O)c2ccc(C)cc2)cc1	17.2	-12.1	17.0	-14.7	?	-0.6	/	/
CC(C)NC(=O)C1(C)CCN1C(=O)c1ccccc1Oc1ccccc1 (stereo unspecified)	/	/	/	/	/	-1.3	/	/
Clc1ccc(Cn2ccc(C3CC3)n2)cc1	1.1	2.7	-5.3	-4.5	14.4	2.2	/	/
CCOc1ccc(CNC(=O)c2nnc(CS(=O)(=O)c3ccccc3)o2)cc1OC	6.3	-6.6	4.7	-6.1	-5.0	0.6	/	/
CCN(CCCNC(=O)CCCOc1cc(=O)n(C)c2ccccc12)Cc1ccccc1	51.5*	6.3	-3.4	8.8	0.1	1.3	16.9	/
CCc1c(C#N)c(SCCC(=O)Nc2ccc(F)cc2)nc2c1C(=O)CC(C)(C)C2	55.5*	-6.0	31.2	36.4	17.2	-13.2	11.3	/
Cn1c(=O)c2c(nc(CN3CCC(C(N)=O)CC3)n2CCCc2ccccc2)n(C)c1=O	9.8	2.4	-3.8	-14.8	4.0	0.6	/	/
O=c1c2cc(Cl)ccc2nc(-c2ccc(Cl)c(Cl)c2)n1O	72.1*	38.1	74.5*	120.1*	100.6*	36.3	83.2*	21.3
CCCOc1ccccc1C1CC(=O)Nc2cc3c(cc21)OCCO3 (stereo unspecified)	52.4*	26.0	2.1	30.7	-1.3	5.6	49.5*	61.4*
O=C(CCN1CCN(c2ccccc2)CC1)N/N=C/c1ccccc1O	59.6*	30.1	5.0	38.5	37.3	-3.2	56.1*	56.5*
CCCCNC(=O)COC(=O)c1c2c(nc3ccccc13)CCC2	4.1	0.7	7.4	1.2	-1.0	-2.0	/	/
CCCC(=O)OCCNc1cc(Sc2nc3ccccc3[nH]2)c2nonc2c1[N+](=O)[O-]	96.1*	3.9	26.1	3.9	-5.8	0.2	99.2*	52.6*
COc1cc(/C=C(/C#N)c2nc3ccccc3[nH]2)ccc1Oc1ncccc1[N+](=O)[O-]	67.9*	10.6	20.2	9.4	-9.7	5.8	26.1	/
CCc1ccc(OCC(O)CN2CCN(c3ccc(OC)cc3)CC2)cc1 (stereo unspecified)	7.0	-3.4	5.3	13.9	6.1	1.5	/	/
